Rows were chosen to be rich in hits. Some 2.4% of all compounds tested hit in one or more screens of this group.
D2 PAM-1 – HTS Assay for Positive Allosteric Modulators of the Human D2 Dopamine Receptor: Primary Screen for Potentiators. D(2) dopamine receptor (Homo sapiens), P14416. HEK293 T-REx D2, calcium flux, EC20 dopamine potentiation. potentiation, % at 10 µM. 340,000 compounds, 0.34% hits;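 active means potentiation over 3 SD above the plate norm, cut at about 30% in these data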
Target sequence (P14416 whole entry, looked up): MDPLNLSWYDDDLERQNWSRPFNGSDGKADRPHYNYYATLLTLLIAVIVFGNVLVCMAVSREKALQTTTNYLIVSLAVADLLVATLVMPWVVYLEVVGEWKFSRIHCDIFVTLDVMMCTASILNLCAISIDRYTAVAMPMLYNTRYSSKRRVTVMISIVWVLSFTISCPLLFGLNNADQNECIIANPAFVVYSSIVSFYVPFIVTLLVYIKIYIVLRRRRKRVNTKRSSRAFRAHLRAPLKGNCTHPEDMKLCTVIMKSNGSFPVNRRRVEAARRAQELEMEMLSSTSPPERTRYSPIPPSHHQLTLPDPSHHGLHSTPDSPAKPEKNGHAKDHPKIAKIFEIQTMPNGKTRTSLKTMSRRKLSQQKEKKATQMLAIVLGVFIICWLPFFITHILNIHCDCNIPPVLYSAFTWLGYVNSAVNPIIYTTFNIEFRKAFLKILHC
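Calcium flux readout, no-wash dye, 1 read/s. Inducible HEK293 Trex D2 line, overnight 30 C. Compound alone 180 s (agonist flags), then EC20 dopamine, another 180 s to score potentiation.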
D2 ag-1 – HTS Assay for Allosteric Agonists of the Human D2 Dopamine Receptor: Primary Screen for Agonists; activation, % at 2 µM; AID 485358, 2010; 340,000 compounds, 0.53% hits; HEK293 T-REx D2 cells, calcium flux agonist mode; D(2) dopamine receptor (Homo sapiens), P14416;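 active means activation over 3 SD above normal in the single-dose calcium agonist read, cut at about 30% in these data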
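Tetracycline-induced HEK293 Trex cells with D2 receptor force-coupled to calcium signaling, plated overnight at 30 C and loaded with no-wash calcium dye. Calcium flux read kinetically for 180 s after compound addition; responses flag agonists.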
D2 antag – HTS Assay for Allosteric Antagonists of the Human D2 Dopamine Receptor: Primary Screen for Antagonists. D(2) dopamine receptor (Homo sapiens), P14416. HEK293 TREx D2 cells, calcium flux, dopamine EC80. inhibition, % at 10 µM. 340,000 compounds, 2% hits. AID 485344, 2010; in the data active means inhibition above about 30%; inactive means below that, where a call was filed
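Calcium mobilization kinetics were recorded at 1 s intervals in tetracycline-induced HEK293 T-REx D2 cells, first for 180 s after compound addition and then 180 s after EC80 dopamine.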
D2 ag-2 – Beta-Arrestin HTS for Positive Allosteric Modulators of the Human D2 Dopamine Receptor: Agonists; DiscoveRx PathHunter D2 beta-arrestin, luminescence, 90 min; 100% = 57 uM dopamine signal; D(2) dopamine receptor (Homo sapiens), P14416; activation, % (no concentration beside the values); AID 624465, 2012; 360,000 compounds, 0.084% hits; in the data active means activation above about 40%
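Agonist mode: compounds alone added to overnight-plated D2 PathHunter cells for 90 min at 37 C, with 57 uM final dopamine (EC100) defining full response. Beta-arrestin recruitment detected by chemiluminescent reagent, read after 1 h at ambient temperature.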
D2 PAM-2 – Beta-Arrestin HTS for Positive Allosteric Modulators of the Human D2 Dopamine Receptor: Potentiators; DiscoveRx D2 beta-arrestin cells, luminescence, 90 min; 100% = 57 uM dopamine signal; 360,000 compounds, 0.23% hits; potentiation, % (no concentration beside the values); D(2) dopamine receptor (Homo sapiens), P14416; in the data active means potentiation above about 50%
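PathHunter beta-arrestin assay in DiscoveRx D2 cells. Compounds were added with an EC20 of dopamine (50 nM final) for 90 min at 37 deg C. Luminescence was read 1 h after detection reagent, with 57 uM dopamine as the EC100 control.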
Each line names hits and unclear results; the compound was inactive in the other large screens.

C=CCn1c(SCC(=O)Nc2ccc(C(=O)O)cc2)nc2sc(C)c(C)c2c1=O	none
Cc1ccc(CSc2nnc([C@@H](N)C(C)C)o2)cc1	none (no result: D2 PAM-1, D2 antag, D2 ag-2, D2 PAM-2)
N#Cc1ccc(NCC(=O)Nc2ccc(S(=O)(=O)N3CCCCC3)cc2)cc1	none
COC(=O)c1cc(NC(=O)Cc2cc(OC)c(OC)c(OC)c2)cc(C(=O)OC)c1	D2 antag 40
CCCCC(=O)N(C)c1c(CC)nc2c(OCc3ccccc3C)cccn12	none (no result: D2 PAM-1, D2 ag-1, D2 antag)
COc1ccc(-c2nn(-c3ccccc3)cc2C(=O)NCCCn2ccnc2)cc1	D2 antag 30
Cc1ccc(-n2c(=O)c3c4c(sc3n(Cc3ccccc3C)c2=O)CCC4)cc1C	none (no result: D2 antag, D2 ag-2, D2 PAM-2)
CCOC(=O)c1sc2cccc(F)c2c1S(=O)(=O)N1CCN(c2cccc(Cl)c2)CC1	none (no result: D2 antag, D2 ag-2, D2 PAM-2)
COc1cccc(NC(=O)/C=C/c2ccc([N+](=O)[O-])cc2)c1	D2 antag 44.6
COc1ccc(OC)c(S(=O)(=O)Nc2cccc3c(O)cccc23)c1	none (no result: D2 PAM-1, D2 ag-1, D2 antag)
CCOc1ccc(NC(=O)C23CC4CC(C2)CC(c2ccccc2)(C4)C3)cc1	D2 antag 31
COc1ccc(-n2cc(CNCCc3cscn3)c(-c3ccccc3Cl)n2)cc1	D2 antag 48
Cn1c(N)c(C(=O)COC(=O)c2ccc(-c3ccccc3)cc2)c(=O)n(C)c1=O	none (no result: D2 PAM-1, D2 ag-1, D2 antag)
Cc1cc(C)c(Cn2c(=O)n(CCCCC(=O)NCc3ccccc3Cl)c(=O)c3ccccc32)c(C)c1	none (no result: D2 antag, D2 ag-2, D2 PAM-2)
CC(NC(=O)Cn1ccc2cc(S(=O)(=O)N3CCCCCC3)ccc21)c1ccccc1 (stereo unspecified)	none (no result: D2 antag, D2 ag-2, D2 PAM-2)
CCC(=O)N/N=C/c1ccc(-c2ccc([N+](=O)[O-])cc2)o1	none
Cc1nc(NC(=O)C(C)(C)C)sc1-c1csc(N)n1	none (no result: D2 PAM-1, D2 ag-1, D2 antag)
Cc1ccc(C(=O)Nc2cc(C(F)(F)F)ccc2-n2cncn2)o1	none
CCn1cc(/C=N/NC(=O)c2cc3c(ccc4ccccc43)o2)c2ccccc21	D2 PAM-1 35, D2 PAM-2 inconclusive
CN(CC(=O)N(C)CC(=O)Nc1c(Cl)cccc1Cl)Cc1ccc(Br)s1	none
CCN(C(C)=O)c1cnc(C=NNC(N)=S)c2ccccc12	D2 ag-2 inconclusive, D2 PAM-2 57 (no result: D2 PAM-1, D2 ag-1, D2 antag)
Cc1ccccc1CSc1nc2cccnc2n1Cc1ccc(C(=O)NC2CC2)cc1	none (no result: D2 antag, D2 ag-2, D2 PAM-2)
COC(=O)C(NC(=O)c1ccco1)(Nc1cc(C)ccn1)C(F)(F)F (stereo unspecified)	none
COc1ccc(COCC(O)CN(Cc2ccccc2)C(C)C)cc1OC (stereo unspecified)	D2 antag 31
c1ccc(CNc2nc3ccccc3n3cnnc23)cc1	D2 PAM-1 41.2
C/C(=N\NC(=O)c1ccc(C)cc1C)c1ccc2c(c1)Nc1ccccc1S2	D2 ag-2 inconclusive, D2 PAM-2 78
COc1ccc(F)cc1C(=O)C1CCCN(Cc2cnc(N3CCCC3)s2)C1 (stereo unspecified)	D2 antag 66.0
Cn1c(C(=O)NCc2ccc(F)cc2)cc2cc(S(=O)(=O)N3CCCCC3)ccc21	none (no result: D2 antag, D2 ag-2, D2 PAM-2)
O=C(Nc1nnc(S(=O)(=O)N2CCCC2)s1)c1ccccc1Cl	D2 antag 35
Cc1cc(NC(=S)N(CCN2CCCCC2)Cc2ccco2)ccc1Cl	D2 antag 35
Cc1ccc(C)c(SCC(=O)Nc2cc(S(=O)(=O)N3CCOCC3)ccc2C)c1	D2 antag 53
Cc1occc1C(=O)NNC(=O)c1nn(C)c(=O)c2ccccc12	D2 PAM-1 30.9
COc1ccc(NC(=O)CSc2ncnc3sc(C)cc23)cc1	D2 antag 31.7
CCOc1ccc(N=C2C(=O)Nc3ccc(C)c(Br)c32)cc1	D2 antag 42
COc1ccc(NC(=O)CC2NCCNC2=O)c(OC)c1 (stereo unspecified)	none (no result: D2 antag, D2 ag-2, D2 PAM-2)
CCOc1ccc2nc(NC(=O)COC)sc2c1	D2 PAM-1 34
COc1cc2c(cc1NC(=O)CSc1nnc(Cc3cccs3)n1C)oc1ccccc12	none
COc1cc(CN(C)CCc2ccccc2)ccc1OCc1ccccc1	D2 antag 36
Cc1ccc2nc(SCC(=O)c3ccc(Cl)cc3)nc(=O)n2c1	D2 antag 32.1
COCCn1c(=N)c(C(=O)NC(C)c2ccccc2)cc2c(=O)n3cc(C)ccc3nc21 (stereo unspecified)	none (no result: D2 antag, D2 ag-2, D2 PAM-2)
CN1CCN(C2=CC3=CC(=C(C#N)C#N)CCC3CC2)CC1 (stereo unspecified)	D2 ag-1 173.2, D2 antag 48.7
O=C(CCNC(=O)c1ccc([N+](=O)[O-])cc1)NC1CCCc2ccccc21 (stereo unspecified)	D2 antag 32
O=C(CCN1C(=O)C2C3C=CC(C3)C2C1=O)N1CC(=O)N(CCc2ccccc2)C(=O)C1 (stereo unspecified)	D2 antag 31
CN(C)/C=C1\C(=O)Nc2ccccc21	none
CCOc1ccc(C(C)NC(=O)c2cc(=O)[nH]c3ccccc23)cc1OCC (stereo unspecified)	none
O=C(NCCc1ccc(O)cc1)c1[nH]c(C(F)(F)F)nc1-c1ccccc1	none (no result: D2 PAM-1, D2 ag-1, D2 antag)
CCOC(=O)c1c(C)[nH]c(C(=O)COC(=O)C2CC2)c1C	none
Cc1ccc(CCNC(=O)CCSCc2ccccc2F)cc1	none (no result: D2 antag, D2 ag-2, D2 PAM-2)
O=C(NC1CCN(Cc2ccccc2)CC1)C(NS(=O)(=O)c1cccc2nsnc12)c1ccccc1 (stereo unspecified)	D2 antag 35
CC1CCCC(C)N1C(=O)CN1C(=O)C(C)(C)Oc2ccc(C(=O)NC3CCCC3)cc21 (stereo unspecified)	D2 antag 33
CC(=O)OC(C)CS(=O)(=O)c1ccccc1 (stereo unspecified)	D2 antag 30
Cn1nc(C(=O)NNC(=O)COc2ccccc2)c2ccccc2c1=O	none
Cc1ccc(S(=O)(=O)NCC(c2cccnc2)N2CCN(Cc3ccccc3)CC2)cc1 (stereo unspecified)	none
Cc1cc(-c2cc(C(=O)NC3CCCC3)on2)nc(NCC2CC2)n1	D2 antag 33
CC1CCN(CCOc2ccccc2-c2ccccc2)CC1	D2 antag 75.0
Cc1ccc(NC(=O)c2ccc(CSc3nccc(C)n3)cc2)cc1	D2 antag 31.1
O=C(Nc1cccc2nsnc12)c1ccc(-c2cccc(Cl)c2)o1	D2 PAM-2 51.4
O=C(ONC(=O)C1C2C=CC(C2)C1C(=O)NOC(=O)c1ccccc1)c1ccccc1 (stereo unspecified)	D2 PAM-2 inconclusive (no result: D2 PAM-1, D2 ag-1, D2 antag)
COc1ccc(CNS(=O)(=O)c2ccc(F)c(C(=O)Nc3c(C)cc(C)cc3C)c2)cc1	none (no result: D2 antag, D2 ag-2, D2 PAM-2)

Screens deposited in PubChem BioAssay by National Center for Advancing Translational Sciences (NCATS).
